What follows are sequences tested against EPAS1 (assay: pooled miR-30 sensor sort-seq; sequence = guide strand). Conditions: shRNA.
For TTCACCTCACAGTCATATCTGG, the sensor-assay potency score (higher = more potent) was -0.278. With TTTGTCATGGCACTGAAGCAGT the sensor-assay potency score (higher = more potent) was -0.635. TTGCTCTTCATACTCCAGCTGT gave a sensor-assay potency score (higher = more potent) of -0.454.

Each sequence was assayed against EPB41 in the same assay as above. Conditions: shRNA.
Sequence TAGCTTGCCTGGTCTGAGCTTG has a sensor-assay potency score (higher = more potent) of -0.0306. In the case of TTAGCTGCTCGGTAACTGGGAA, the sensor-assay potency score (higher = more potent) is reported as -0.397. TTTACTTCTATTTTGGAGCACT was tested, and the sensor-assay potency score (higher = more potent) was -0.574. Sequence TTCTTTGCCTTCTTCCTCGGAC has a sensor-assay potency score (higher = more potent) of -0.102. Work on TAGAGCACTAGCTTGCCTGGTC yielded a sensor-assay potency score (higher = more potent) of 0.107. For TTGATCTCCTCTTGACTCTTGT, the sensor-assay potency score (higher = more potent) was 0.588. With TTATGTCTTCTGTTAACTGTGC the sensor-assay potency score (higher = more potent) was -0.0684. In the case of TTTGATCTCCTCTTGACTCTTG, the sensor-assay potency score (higher = more potent) is reported as 0.604. TTGACAAGATTCCTCCTGCTGA gave a sensor-assay potency score (higher = more potent) of -0.541. Sequence TTTTTCAGCTCACTGATGCTGG has a sensor-assay potency score (higher = more potent) of 0.147. For TTGGTCACTGACATGTCTGGGT, the sensor-assay potency score (higher = more potent) was -0.161. Work on TTTACTTGCTGTACGCTCGAAG yielded a sensor-assay potency score (higher = more potent) of 0.135. Sequence TTGACTCTTGTCTAAATCCTCC has a sensor-assay potency score (higher = more potent) of -0.522. In the case of TAGAATAATCTTGAAAGTCTGA, the sensor-assay potency score (higher = more potent) is reported as 0.113. TGTTTGACAAGATTCCTCCTGC gave a sensor-assay potency score (higher = more potent) of 0.721. Sequence TTGAACAATTCTGATATCCTAA has a sensor-assay potency score (higher = more potent) of -0.113. Sequence ATAATTTCTTAGCTGCTCGGTA has a sensor-assay potency score (higher = more potent) of -0.474. Work on TAAAACTTTACATTAAATGTAA yielded a sensor-assay potency score (higher = more potent) of -0.313. With TATCTTGTTATGTCTTCTGTTA the sensor-assay potency score (higher = more potent) was -0.573. TTCTGGGTCGTAGTCTCCCAGT was tested, and the sensor-assay potency score (higher = more potent) was -1.42. ATCTTCTCTGAGTTCTTCCTGA was tested, and the sensor-assay potency score (higher = more potent) was -0.459. TTTGTAGAAACAACCAGCCTGG showed a sensor-assay potency score (higher = more potent) of 0.246. TTCATAAACTGTGTCATCCAAC showed a sensor-assay potency score (higher = more potent) of -0.828.

These sequences were tested against EPC2 in the same assay as above. Conditions: shRNA.
TTCTTCACTATCACTGTCCTGT showed a sensor-assay potency score (higher = more potent) of 0.612. With TTATTGTTCACAGTCTGCCCTG the sensor-assay potency score (higher = more potent) was -0.344. Sequence TATAACTCTTTTTCTGATCTAC has a sensor-assay potency score (higher = more potent) of 0.207. TTGCATCTGAACTAACTGCTGC was tested, and the sensor-assay potency score (higher = more potent) was 0.128. Work on TTGAGGTACATTCTTCACTATC yielded a sensor-assay potency score (higher = more potent) of -1.27. With TTAAGTGCAATAATTCTCGTTT the sensor-assay potency score (higher = more potent) was 0.497. In the case of TTGCTGTTTCTGCTGAAGCTGG, the sensor-assay potency score (higher = more potent) is reported as -1.06. TTTCTCTAAACACTTGCTGTGC was tested, and the sensor-assay potency score (higher = more potent) was -0.595. TTTTTCTCTAAACACTTGCTGT showed a sensor-assay potency score (higher = more potent) of -0.823. For TAGTTTTACATTCTTGAACTTT, the sensor-assay potency score (higher = more potent) was -0.105. Sequence TTCTTGAAGTGTTACAAGCTGA has a sensor-assay potency score (higher = more potent) of -0.486. With TTAATTTCCATCTTTCTGTTAA the sensor-assay potency score (higher = more potent) was -0.679.

From the OligoGym collection
Further: reference of the scale not given here.
